Experimental data reported in PubChem BioAssay (NCATS).
Records with an inconclusive call do not appear. A call without a number means that no potency is given here. The source made the active and inactive calls. Calls come from the whole dose curve. Peptide text beside a SMILES is read from it.

Experiments:
[1] = Cytotoxicity counterscreen for inhibitors of SARS-CoV-2 cell entry (AID 1645845); conditions: outcome: dose series up to 57.1 µM unless noted; note: nearly all actives have a fitted effect of over 50% in size
How it was run: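 Expi293F/hACE2 cells seeded overnight; cpd pin-transferred in DMSO, 1 h preincubation, + media, 48 h 37 C 5% CO2; ATPLite 1step luminescence; normalized to cells and no cells.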

[2] = Primary qHTS to identify inhibitors of SARS-CoV-2 cell entry (AID 1645846); conditions: SARS-CoV-2 pseudovirus cell entry assay, luminescence; activity change, negative = inhibition: at 57.1 µM (top of the series) unless noted; note: nearly all actives have a fitted effect of over 45% in size
How it was run: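 Using luciferase-reporting pseudoviruses carrying Wuhan-Hu-1 spike, the screen tracks entry into stably ACE2-expressing cells over 48 hr. Activity is expressed relative to spike particles versus particles lacking any fusion protein.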
Potency is the fitted concentration of half-maximal effect.

## CC(C)(C)Sc1c(CC(C)(C)C(=O)O)n(Cc2ccc(Cl)cc2)c2ccc(OCc3ccc4ccccc4n3)cc12
[1]
  Potency: inactive
[2]
  Potency: inactive

## O=c1oc2c(C3OCCCO3)c(O)ccc2c2c1CNCC2
[1]
  Potency: inactive
[2]
  activity change, negative = inhibition: 1.62%

## CC(=O)N1CCC(Nc2cc(C(=O)NC[C@H](O)CN3CCc4ccccc4C3)ncn2)CC1
[1]
  Potency: inactive
[2]
  Potency: inactive

## NS(=O)(=O)NCCNc1nonc1C(=Nc1ccc(F)c(Br)c1)NO
[1]
  Potency: inactive
[2]
  activity change, negative = inhibition: -14.4%

## C[C@@H]1CC(=O)Nc2cccc(-c3cnn(C(C)(C)C)c3)c2N1
[1]
  Potency: inactive
[2]
  activity change, negative = inhibition: -17.2%

## O=C1Cc2cc(C(=O)NC3C[C@H]4CC[C@@H](C3)N4S(=O)(=O)CC3CCN(CCCC(F)(F)F)CC3)c(Cl)cc2N1 (stereo not given in full)
[1]
  Potency: inactive
[2]
  activity change, negative = inhibition: -20.5%

## COc1ccc([C@@H]2CC(=O)c3c(O)cc(O[C@@H]4O[C@H](CO[C@@H]5O[C@@H](C)[C@H](O)[C@@H](O)[C@H]5O)[C@@H](O)[C@H](O)[C@H]4O)cc3O2)cc1O
[1]
  Potency: inactive
[2]
  Potency: inactive

## CC1(C)CC[C@]2(C(=O)O)CC[C@]3(C)C(=CC[C@@H]4[C@@]5(C)C[C@@H](O)[C@H](O)C(C)(C)[C@@H]5CC[C@]43C)[C@@H]2C1
[1]
  Potency: inactive
[2]
  Potency: inactive

## C=CC(=O)Nc1ccc2ncnc(Nc3cccc(Br)c3)c2c1
[1]
  Potency: 14.1 µM (active)
[2]
  Potency: 7.94 µM (active)

## O=C1CC[C@H](N2Cc3c(OCc4ccc(CN5CCOCC5)cc4)cccc3C2=O)C(=O)N1
[1]
  Potency: inactive
[2]
  activity change, negative = inhibition: -23.3%

## Nc1nc(F)nc2c1ncn2C1OC(COP(=O)(O)O)C(O)C1O (stereo not given)
[1]
  Potency: inactive
[2]
  activity change, negative = inhibition: -9.43%

## CC(=O)N1CCC[C@H]1C(=O)N[C@@H](Cc1cnc[nH]1)C(=O)N[C@@H](CO)C(=O)N[C@@H](CS)C(=O)N[C@@H](CC(N)=O)C(N)=O (Ac-PHSCN-NH2)
[1]
  Potency: inactive
[2]
  activity change, negative = inhibition: -1.41%

## O=c1ccn([C@@H]2O[C@H](CO)[C@@H](O)[C@H]2O)c(=O)[nH]1
[1]
  Potency: inactive
[2]
  activity change, negative = inhibition: -16.1%

## C[C@@H](O)[C@@H]1NC(=O)[C@H](CCCCN)NC(=O)[C@@H](Cc2c[nH]c3ccccc23)NC(=O)[C@H](Cc2ccccc2)NC(=O)[C@@H](NC(=O)[C@H](N)Cc2ccccc2)CSSC[C@@H](C(=O)N[C@H](CO)[C@@H](C)O)NC1=O
[1]
  Potency: inactive
[2]
  activity change, negative = inhibition: -12.9% [at 27.1 µM]

## CCO[C@@H]1OC(=O)C[C@@H]1NC(=O)[C@@H]1CCCN1C(=O)[C@@H](NC(=O)c1ccc(N)c(Cl)c1)C(C)(C)C
[1]
  Potency: inactive
[2]
  activity change, negative = inhibition: -14.2%

## Cc1cc(C)cc(NC(=O)Cc2ccc(OC(C)(C)C(=O)O)cc2)c1
[1]
  Potency: inactive
[2]
  Potency: inactive

## Cc1ccccc1-n1nc(-c2c(-c3ccc(F)cc3)nn3c2NC[C@@H](CO)C3)ccc1=O
[1]
  Potency: inactive
[2]
  activity change, negative = inhibition: -24.3%

## Nc1cccc2c1CN([C@H]1CCC(=O)NC1=O)C2=O
[1]
  Potency: inactive
[2]
  activity change, negative = inhibition: -16.6%

## CC[C@H](Nc1ncnc2nc[nH]c12)c1oc2ccccc2c(=O)c1-c1cccc(F)c1
[1]
  Potency: inactive
[2]
  Potency: inactive

## COc1cc2ncnc(Oc3cccc(NC(=O)Nc4cc(C(C)(C)C(F)(F)F)on4)c3)c2cc1OC
[1]
  Potency: inactive
[2]
  activity change, negative = inhibition: -20.7%

## OC(c1ccc(-c2ccc(CN3CCN(Cc4ccncc4)CC3)cc2)c(F)c1)(C(F)(F)F)C(F)(F)F
[1]
  Potency: inactive
[2]
  Potency: inactive

## COC(=O)C1=C(C)NC(c2ncc(F)cc2F)=N[C@@H]1c1ccc(F)cc1Cl
[1]
  Potency: inactive
[2]
  activity change, negative = inhibition: -19.4%

## COc1cc(-c2cn(C)c(=O)c3cnccc23)cc(OC)c1CN(C)C
[1]
  Potency: inactive
[2]
  Potency: inactive

## O=C(/C=C/c1ccc(Cl)cc1)N1CCC2(CC1)CN(Cc1ccc(Cl)c(Cl)c1)C(=O)O2
[1]
  Potency: inactive
[2]
  activity change, negative = inhibition: 0.824%

## COCCNc1cc(NC(=O)N2CCCc3cc(CN4CCN(C)CC4=O)c(C=O)nc32)ncc1C#N
[1]
  activity change, negative = cytotoxicity: 2.9% [at 11.3 µM] (inactive)
[2]
  activity change, negative = inhibition: -9.55% [at 11.3 µM]

## O=C(O)c1ccc(CN2CCC(CN[C@@H]3C[C@H]3c3ccccc3)CC2)cc1
[1]
  Potency: inactive
[2]
  Potency: inactive

## O=C(NOCC(O)CO)c1ccc(F)c(F)c1Nc1ccc(I)cc1F (stereo not given)
[1]
  Potency: inactive
[2]
  activity change, negative = inhibition: -21.5%

## COc1cc2c3c(n(CCCNCCO)c(=O)c2cc1OC)-c1cc2c(cc1C3=O)OCO2
[1]
  Potency: 7.94 µM (active)
[2]
  activity change, negative = inhibition: -96.5%

## Nc1nc(OC(c2ccc(-c3cccc(F)c3)cc2)C(F)(F)F)cc(-c2ccc(C[C@@H](N)C(=O)O)cc2)n1 (stereo not given in full)
[1]
  Potency: inactive
[2]
  Potency: inactive

## Cc1[nH]nc(C(F)(F)F)c1Cc1sc2c(c1C(=O)N1C[C@](C)(O)CO1)c(=O)n(C)c(=O)n2C(C)C
[1]
  Potency: inactive
[2]
  activity change, negative = inhibition: -25.9%
